This passage reports growth inhibition results from PubChem BioAssay (NCI).

Experiment [1] can be described thus: NCI Yeast Anticancer Drug Screen. Data for the rad50 strain (AID 155).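 Further: 0% = growth of vehicle-only cultures of the same strain.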 The conditions noted are these: S. cerevisiae rad50 strain growth inhibition, stronger effect = higher value. The gist of the method: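 Vehicle-treated cultures provide the reference for the growth inhibition reported for compound-exposed, repair-deficient yeast.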
Experiment [2] can be described thus: NCI Yeast Anticancer Drug Screen. Data for the mec2-1 strain (AID 157). The conditions noted are these: S. cerevisiae mec2-1 strain, stronger effect = higher value. The gist of the method: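 Vehicle-treated cultures served as reference for growth inhibition of compound-exposed mec2-1 yeast.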
The nature of experiment [3]: NCI Yeast Anticancer Drug Screen. Data for the sgs1 mgt1 strain (AID 161).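 Further: 0% = growth of cultures given vehicle only.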 The conditions noted are these: S. cerevisiae sgs1 mgt1 strain, stronger effect = higher value. The gist of the method:
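Mutant yeast exposed to compound; growth scored against vehicle-only wells.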

Experiment [4] in a line: NCI Yeast Anticancer Drug Screen. Data for the cln2 rad14 strain (AID 165).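 Further: 0% = growth equal to vehicle treated cultures.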 The conditions noted are these: S. cerevisiae cln2 rad14 strain, stronger effect = higher value. An outline of the steps: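 Each compound was tested on cln2 rad14 yeast. Inhibition of growth was calculated against vehicle-exposed controls.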
Experiment [5] in a line: NCI Yeast Anticancer Drug Screen. Data for the bub3 strain (AID 167). The conditions noted are these: S. cerevisiae bub3 mutant strain, stronger effect = higher value. An outline of the steps: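 Mutant yeast screening strain plus compound; vehicle-treated cultures serve as the 0% inhibition reference.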
The nature of experiment [6]: NCI Yeast Anticancer Drug Screen. Data for the mlh1 rad18 strain (AID 175). The conditions noted are these: S. cerevisiae mlh1 rad18 strain growth inhibition, stronger effect = higher value. The gist of the method:
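Vehicle-treated cultures served as the reference for growth inhibition in a yeast strain carrying DNA damage repair alterations exposed to each compound.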

The mark [7] stands for this setting: at 5.0 µM (retest, dose inferred, filed as 0.5).
Setting [8] is: at 50.0 µM (retest, dose inferred, filed as 5.0).

This is part of a sample that, as a whole, favours compounds with a hit. Of some 79,000 tested, about 15% had one in any assay. Values without a mark were called inactive. Activity calls are given as the source filed them. No stated cut-off is given here; in the data, active means growth inhibition above about 70%; inactive means the rest.

With `Nc1ccc(Cl)c2c1C(=O)c1ccccc1C2=O`, the growth inhibition in experiment [1] (setting [7]) is 40%; in experiment [1] (setting [8]), 19%; in experiment [1] (at 50.0 µM), 98.8% (active); in experiment [2] (setting [7]) it was 13%; in experiment [2] (setting [8]) it was 7%; in experiment [2] (at 50.0 µM), 56.8%. In addition, the growth inhibition in experiment [3] (setting [7]) is 0%; in experiment [3] (setting [8]), 41%; in experiment [3] (at 50.0 µM) it was 89.2% (active); in experiment [4] (setting [7]), -4%; in experiment [4] (setting [8]), 3%; in experiment [4] (at 50.0 µM), 46.6%. The growth inhibition in experiment [5] (setting [7]) is 0%; in experiment [5] (setting [8]), 30%; in experiment [5] (at 50.0 µM), 34.1%; in experiment [6] (setting [7]), 13%; in experiment [6] (setting [8]), 12%; in experiment [6] (at 50.0 µM), 89.3% (active).
`O=C1Nc2c(Cl)cc(Cl)cc2/C1=N/N=C/c1ccco1`: the growth inhibition is 24% in experiment [1] (setting [7]); 84% (active) in experiment [1] (setting [8]); 52.6% in experiment [1] (at 50.0 µM); 26% in experiment [2] (setting [7]); 83% (active) in experiment [2] (setting [8]); 53.4% in experiment [2] (at 50.0 µM). Further, the growth inhibition in experiment [3] (setting [7]) was 28%; in experiment [3] (setting [8]), 68%; in experiment [3] (at 50.0 µM) it was 67.3%; in experiment [4] (setting [7]) it was 28%; in experiment [4] (setting [8]), 74% (active); in experiment [4] (at 50.0 µM), 63.2%. The growth inhibition was 21% in experiment [5] (setting [7]); 83% (active) in experiment [5] (setting [8]); 55.4% in experiment [5] (at 50.0 µM); 37% in experiment [6] (setting [7]); 94% (active) in experiment [6] (setting [8]); 89.2% (active) in experiment [6] (at 50.0 µM).
Regarding `CC12CCC3c4cc(O)ccc4CCC3C1CCC2O` (stereo not given), the growth inhibition in experiment [1] (setting [7]) is 4%; in experiment [1] (setting [8]) it was 54%; in experiment [1] (at 50.0 µM), 50.2%; in experiment [2] (setting [7]), -4%; in experiment [2] (setting [8]), 51%; in experiment [2] (at 50.0 µM) it was 26.5%. For the same compound, the growth inhibition was 1% in experiment [3] (setting [7]); 81% (active) in experiment [3] (setting [8]); 58.2% in experiment [3] (at 50.0 µM); -6% in experiment [4] (setting [7]); 41% in experiment [4] (setting [8]); 24.8% in experiment [4] (at 50.0 µM). In addition, the growth inhibition in experiment [5] (setting [7]) was -1%; in experiment [5] (setting [8]) it was 54%; in experiment [5] (at 50.0 µM), 55.4%; in experiment [6] (setting [7]) it was 4%; in experiment [6] (setting [8]), 67%; in experiment [6] (at 50.0 µM), 37%.
Take `NC(N)=NS(=O)(=O)c1ccc(N=Cc2c3ccccc3nc3cc(Cl)ccc23)cc1`: the growth inhibition in experiment [1] (setting [7]) was 5%; in experiment [1] (setting [8]), -4%; in experiment [1] (at 50.0 µM), 95.1% (active); in experiment [2] (setting [7]), 11%; in experiment [2] (setting [8]) it was -2%; in experiment [2] (at 50.0 µM), 93% (active). In addition, the growth inhibition was 4% in experiment [3] (setting [7]); -5% in experiment [3] (setting [8]); 96.2% (active) in experiment [3] (at 50.0 µM); -5% in experiment [4] (setting [7]); -3% in experiment [4] (setting [8]); 91.5% (active) in experiment [4] (at 50.0 µM). Moreover, the growth inhibition was 10% in experiment [5] (setting [7]); 0% in experiment [5] (setting [8]); 26.5% in experiment [5] (at 50.0 µM); 6% in experiment [6] (setting [7]); -2% in experiment [6] (setting [8]); 97% (active) in experiment [6] (at 50.0 µM).
With `C=CC(=O)c1ccc2c(c1)OCCOCCOCCOCCOCCO2`, the growth inhibition in experiment [1] (setting [7]) is -18%; in experiment [1] (setting [8]), 64%; in experiment [1] (at 50.0 µM) it was 77.8% (active); in experiment [2] (setting [7]) it was 4%; in experiment [2] (setting [8]), 50%; in experiment [2] (at 50.0 µM) it was 54.5%. Further, the growth inhibition is -13% in experiment [3] (setting [7]); 40% in experiment [3] (setting [8]); 62.8% in experiment [3] (at 50.0 µM); 20% in experiment [4] (setting [7]); 42% in experiment [4] (setting [8]); 4.4% in experiment [4] (at 50.0 µM). Besides, the growth inhibition was -4% in experiment [5] (setting [7]); 78% (active) in experiment [5] (setting [8]); 78% (active) in experiment [5] (at 50.0 µM); 0% in experiment [6] (setting [7]); 86% (active) in experiment [6] (setting [8]); 59.4% in experiment [6] (at 50.0 µM).
`CCC[N+]1=C(/C=C/c2ccc3cccnc3c2O)C(C)(C)c2ccccc21`: the growth inhibition is 0% in experiment [1] (setting [7]); 98% (active) in experiment [1] (setting [8]); 98.8% (active) in experiment [1] (at 50.0 µM); 0% in experiment [2] (setting [7]); 98% (active) in experiment [2] (setting [8]); 99% (active) in experiment [2] (at 50.0 µM). For the same compound, the growth inhibition was 10% in experiment [3] (setting [7]); 98% (active) in experiment [3] (setting [8]); 54% in experiment [3] (at 50.0 µM); -15% in experiment [4] (setting [7]); 98% (active) in experiment [4] (setting [8]); 98.9% (active) in experiment [4] (at 50.0 µM). The growth inhibition in experiment [5] (setting [7]) is 4%; in experiment [5] (setting [8]) it was 98% (active); in experiment [5] (at 50.0 µM), 98.8% (active); in experiment [6] (setting [7]) it was 25%; in experiment [6] (setting [8]), 98% (active); in experiment [6] (at 50.0 µM) it was 97.8% (active).
`Fc1cccc(CSc2n[nH]c(=S)c3nc[nH]c23)c1`: the growth inhibition in experiment [1] (setting [7]) is 0%; in experiment [1] (setting [8]) it was -3%; in experiment [1] (at 50.0 µM) it was 9.9%; in experiment [2] (setting [7]) it was -8%; in experiment [2] (setting [8]), -1%; in experiment [2] (at 50.0 µM) it was 10%. In addition, the growth inhibition in experiment [3] (setting [7]) is -1%; in experiment [3] (setting [8]) it was -10%; in experiment [3] (at 50.0 µM), 15.4%; in experiment [4] (setting [7]), -7%; in experiment [4] (setting [8]), -14%; in experiment [4] (at 50.0 µM) it was 40.8%. For the same compound, the growth inhibition in experiment [5] (setting [7]) is -2%; in experiment [5] (setting [8]) it was -3%; in experiment [5] (at 50.0 µM) it was -3.85%; in experiment [6] (setting [7]), -16%; in experiment [6] (setting [8]) it was -16%; in experiment [6] (at 50.0 µM), 5.1%.
For the compound `COc1ccc(C2CN(C(=O)c3ccccc3)N=C(c3ccccc3)O2)cc1` (stereo not given), the growth inhibition in experiment [1] (setting [7]) was -1%; in experiment [1] (setting [8]), -16%; in experiment [1] (at 50.0 µM) it was 93.7% (active); in experiment [2] (setting [7]), -8%; in experiment [2] (setting [8]) it was 1%; in experiment [2] (at 50.0 µM) it was 93.2% (active). The growth inhibition was 1% in experiment [3] (setting [7]); -46% in experiment [3] (setting [8]); 93.7% (active) in experiment [3] (at 50.0 µM); -5% in experiment [4] (setting [7]); -8% in experiment [4] (setting [8]); 90.2% (active) in experiment [4] (at 50.0 µM). Moreover, the growth inhibition in experiment [5] (setting [7]) was -4%; in experiment [5] (setting [8]) it was -67%; in experiment [5] (at 50.0 µM), 90% (active); in experiment [6] (setting [7]) it was -6%; in experiment [6] (setting [8]) it was -6%; in experiment [6] (at 50.0 µM), 95% (active).
For the compound `Cc1ccc(SCN2CCCCC2)cc1` (tested in a mixture with another compound), the growth inhibition in experiment [1] (setting [7]) was 21%; in experiment [1] (setting [8]), 29%; in experiment [1] (at 50.0 µM), 62%; in experiment [2] (setting [7]) it was 1%; in experiment [2] (setting [8]) it was 2%; in experiment [2] (at 50.0 µM), 12.6%. Besides, the growth inhibition in experiment [3] (setting [7]) is 23%; in experiment [3] (setting [8]), 22%; in experiment [3] (at 50.0 µM), 35.9%; in experiment [4] (setting [7]) it was -10%; in experiment [4] (setting [8]), 18%; in experiment [4] (at 50.0 µM), 0.35%. Also, the growth inhibition in experiment [5] (setting [7]) is -9%; in experiment [5] (setting [8]) it was 4%; in experiment [5] (at 50.0 µM), 1.2%; in experiment [6] (setting [7]) it was 20%; in experiment [6] (setting [8]) it was 44%; in experiment [6] (at 50.0 µM), 75.2% (active).
Consider `CCOC(=O)C(C(=O)OCC)c1ccc([N+](=O)[O-])o1`, for which the growth inhibition was 14% in experiment [1] (setting [7]); 82% (active) in experiment [1] (setting [8]); 86% (active) in experiment [1] (at 50.0 µM); -15% in experiment [2] (setting [7]); 96% (active) in experiment [2] (setting [8]); 86.4% (active) in experiment [2] (at 50.0 µM). Further, the growth inhibition in experiment [3] (setting [7]) was 8%; in experiment [3] (setting [8]) it was 89% (active); in experiment [3] (at 50.0 µM), 89.2% (active); in experiment [4] (setting [7]) it was 6%; in experiment [4] (setting [8]), 79% (active); in experiment [4] (at 50.0 µM) it was 81.9% (active). The growth inhibition in experiment [5] (setting [7]) is 0%; in experiment [5] (setting [8]), 94% (active); in experiment [5] (at 50.0 µM), 87.9% (active); in experiment [6] (setting [7]) it was 3%; in experiment [6] (setting [8]) it was 96% (active); in experiment [6] (at 50.0 µM), 82.2% (active).
